Efflux pump mplx: blocks antifungal efflux pumps in multiplex yeast assay | S. cerevisiae Candida pump triplex, Nile Red efflux | inhibition, % at 10 µM | 330,000 tested, 0.44% active | AID 485275;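 active = plate passing quality check with inhibition over a set limit, or well fluorescence over plate mean plus 4 SD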;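 also: Nile Red retained in pooled yeast measured as flow cytometry median fluorescence; 0% = buffer negative control and 100% = Enniatin B positive control; higher means more Nile Red kept so more efflux inhibition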
ALR H2O2 inh: blocks human ALR sulfhydryl oxidase activity. inhibition, % (no concentration beside the values). P55789. purified ALR, DTT oxidation, H2O2 HRP-luminol luminescence. 290,000 tested, 3.8% active;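 active = mean replicate inhibition above about 79%, with every replicate also reaching it, limit read from the data; inconclusive = only one of the two criteria met; inactive = mean below limit and not every replicate reaching it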
AHR activator: activates the human aryl hydrocarbon receptor; P35869; AHR-responsive luciferase reporter cells, luminescence; activation, % at 5 µM; 320,000 tested, 2.5% active; AID 2796; in the data active = activation above about 47%;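 also: 0% = vehicle wells and 100% = reference agonist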
Target sequence (P35869 whole entry, looked up): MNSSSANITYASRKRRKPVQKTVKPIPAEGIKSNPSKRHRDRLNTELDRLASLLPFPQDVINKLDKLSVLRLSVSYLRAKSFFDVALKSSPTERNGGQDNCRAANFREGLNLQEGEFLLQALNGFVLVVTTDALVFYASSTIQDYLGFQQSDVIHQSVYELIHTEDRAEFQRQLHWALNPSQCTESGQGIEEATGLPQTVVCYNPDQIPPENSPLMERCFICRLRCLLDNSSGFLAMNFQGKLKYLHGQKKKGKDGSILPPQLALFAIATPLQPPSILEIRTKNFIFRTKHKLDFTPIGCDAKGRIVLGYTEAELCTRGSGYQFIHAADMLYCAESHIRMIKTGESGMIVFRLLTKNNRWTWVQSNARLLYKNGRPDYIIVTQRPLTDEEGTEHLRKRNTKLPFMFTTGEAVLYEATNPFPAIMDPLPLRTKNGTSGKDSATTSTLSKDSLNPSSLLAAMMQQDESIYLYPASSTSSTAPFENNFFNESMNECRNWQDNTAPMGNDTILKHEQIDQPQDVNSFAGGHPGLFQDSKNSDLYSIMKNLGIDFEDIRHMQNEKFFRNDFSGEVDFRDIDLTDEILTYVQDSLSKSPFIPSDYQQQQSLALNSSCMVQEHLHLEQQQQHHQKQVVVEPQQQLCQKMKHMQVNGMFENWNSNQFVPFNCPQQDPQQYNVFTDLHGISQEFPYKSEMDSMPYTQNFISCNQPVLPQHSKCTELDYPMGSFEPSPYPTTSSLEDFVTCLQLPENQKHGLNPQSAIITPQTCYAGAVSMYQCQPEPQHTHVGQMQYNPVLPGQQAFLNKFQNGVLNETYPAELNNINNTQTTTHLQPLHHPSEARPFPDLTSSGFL
VLA-4 inh: inhibition in a human VLA-4 binding assay; VLA-4 expressing cells, ligand binding flow cytometry; inhibition, % (about 7 µM as worked out from the volumes in the protocol); 330,000 tested, 0.2% active; AID 2557; in the data active = inhibition above about 50%
Bfl-1 A1 inh: inhibitors of the anti-apoptotic protein A1, read as caspase activation | AID 2462 | caspase activation, % (concentration not given with the values) | MEF A1-2A-BIM cells, Caspase-Glo 3/7 luminescence, 3 h; percent of clofoctol response, vehicle zero | 330,000 tested, 0.066% active;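 active = over half of replicate activation scores above 10%, or exactly half above 10 with the replicate mean above 10; inconclusive = replicate mean below 10 yet half the replicates above 10; inactive = over half of replicates below 10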
Mot1-301 SUMO: inhibitors of SUMOylation pathway: yeast Mot1-301 growth rescue; S. cerevisiae Mot1-301 growth rescue, ATP luminescence, 38.5C; percent above DMSO median, 100 means doubled; growth rescue, % at 18.8 µM; 320,000 tested, 1% active; AID 2716;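 active = every valid replicate shows activation above 250% relative to neutral control wells; inactive = the rest, any valid replicate at or below 250%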;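 also: OY570 slx delta 5 strain wells were the positive control but not used for scaling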
Numbers without * were called inactive; i = inactive; ? = inconclusive; nt = not tested or not shown. Compounds with a hit are over-represented: about 7.2% of the library has one in this group of screens.

SMILES	Efflux pump mplx	ALR H2O2 inh	AHR activator	VLA-4 inh	Bfl-1 A1 inh	Mot1-301 SUMO
Cc1ccc(NCc2nnc(SCC(=O)N3CCCCC3)n2CC2CCCO2)c(C)c1 (centres undefined)	0.0	92.1*	5.2	10.3	-0.2	-2.1
CCOC(=O)N1CCN(S(=O)(=O)c2ccc(C(=O)NNc3nc4c(C)cc(C)cc4s3)cc2)CC1	-0.1	25.1	47.5*	-30.3	-0.3	0.5
CC(=O)c1nc(-c2ccccc2)sc1C	-0.1	-2.4	-3.5	-32.9	-2.9	-4.4
Cc1cc(SCC(=O)O)nc2ccccc12	0.0	-9.9	0.6	8.9	0.4	64.9
CCc1ccccc1NC(=O)CCC(=O)N1CCSc2ccccc21	0.2	-5.1	2.8	-17.4	1.1	-1.9
O=C(CC1Nc2ccccc2NC1=O)NCc1cccnc1 (centres undefined)	0.1	-9.2	48.8*	-9.0	-0.2	nt
CC(=O)c1cn(-c2ccc(Cl)cc2)c(=O)[nH]c1=O	0.1	-10.0	3.3	5.7	0.6	15.0
O=C(CSc1nnnn1-c1ccc(F)cc1F)Nc1ccccc1F	0.8	-8.1	6.0	1.4	-0.9	-16.8
O=C(Nc1ccc(N2CCCCCC2)cc1)c1ccc[nH]1	0.2	99.1*	4.4	8.6	-3.4	-1.4
CCCC1=[N+](CC)CCn2c(C)ccc21	0.1	-3.7	-1.4	12.0	0.3	-3.5
CC(C)(C)N1CC(C(=O)Nc2cccc(Cl)c2Cl)CC1=O (centres undefined)	0.0	nt	1.0	1.4	0.0	-5.0
COc1cc2c(cc1OC)C(c1ccsc1)CC(=O)N2 (centres undefined)	0.0	2.4	21.3	12.8	2.8	739.2
Cc1cccc(NC(=O)CSc2ccc(-c3cccnc3)nn2)c1	-0.7	4.2	50.0*	-4.3	1.6	-16.8
COc1cc(-c2c(C#N)c(N)nc3[nH]c(=S)[nH]c(=O)c23)ccc1O	-0.1	98.6*	-0.2	23.4	0.5	305.0
Cc1ccccc1CC(=O)Nc1cccnc1	-0.1	3.1	2.3	-14.9	0.7	-19.4
CC(=O)NCc1ccc(C(=O)CSc2nnc(C3CC3)n2C2CC2)cc1	-0.1	78.4*	5.7	8.3	2.1	-6.5
Cc1ccc2nc(SCC(=O)c3c(C)[nH]c4ccccc34)[nH]c2c1	0.2	49.3	53.4*	4.3	1.0	11.0
CC1(C)CC(=O)C2=C(C1)Nc1ccccc1NC2c1cccs1 (centres undefined)	0.0	98.6*	-2.2	-1.2	0.7	nt
Cc1nn(-c2ccc(F)cc2)c(Cl)c1/C=C1\C(=O)Nc2ccccc21	0.2	-3.1	20.7	3.6	0.3	-15.8
Oc1ccccc1C=Nc1cccc2ccccc12	-0.1	15.1	20.9	3.3	-0.8	-9.9
O=C(/C=C/c1ccco1)Nc1sc2c(c1C(=O)O)CCC2	0.0	97.6*	10.7	11.8	-10.8	23.3
COc1ccc([C@H]2CC(=O)C=C(c3cc(C(F)(F)F)cc(C(F)(F)F)c3)C2)cc1	0.1	0.0	-1.9	-11.4	-0.3	10.3
Cc1cccc(N2C(=N)SCC2=O)c1C	-0.1	0.0	1.6	15.0	0.0	i
O=C(NCCc1ccccc1)C1CCN(C(=O)c2ccc(F)cc2)CC1	-0.1	-8.0	0.6	8.6	0.8	-4.8
COc1ccc(Nc2ncnc3sc(C)cc23)c(OC)c1	-0.2	4.8	36.2	-0.8	-2.0	-15.3
SMILES	Efflux pump mplx	ALR H2O2 inh	AHR activator	VLA-4 inh	Bfl-1 A1 inh	Mot1-301 SUMO
CCOC(=O)c1sc2nc(SCC(=O)N(CC)CC)n(CCCN3CCCC3=O)c(=O)c2c1C	0.0	0.0	-2.8	7.1	0.1	45.5
OC(COC1CCCCC1)CN1CCN(c2ccccc2)CC1 (centres undefined)	0.1	91.6*	-1.2	-2.4	-0.5	9.8
O=C(O)c1ccc(CSc2nc3ccccc3o2)cc1	0.0	97.0*	-2.1	-1.2	-15.6	24.8
CCOc1cc2[nH]c(=S)n(CCOC)c(=O)c2cc1OCC	0.0	2.4	31.3	11.9	-0.4	-8.1
Fc1ccc(-c2ccnc(=S)[nH]2)cc1	0.1	99.4*	19.2	12.1	-0.6	-19.6
COc1ccc(N(C(C)C(=O)N(C)Cc2ccccc2)S(C)(=O)=O)cc1 (centres undefined)	0.0	-7.7	2.1	-4.4	1.0	-13.3
CC(=O)c1ccc(NC(=O)CCCCCn2nnc3ccccc3c2=O)cc1	-0.1	-12.9	9.5	6.2	2.3	-9.3
CC1(C)CC(=O)C2=C(C1)Nc1ccccc1NC2c1ccccc1F (centres undefined)	-0.1	98.2*	0.1	-9.3	0.8	-4.7
CC1CCN(c2ccccc2NC(=O)c2ccc(C#N)cc2F)CC1	-0.2	-21.1	71.1*	-11.1	-1.2	4.5
CCOc1ccccc1CNC(=O)c1ccc2c(c1)N(CC)CCS2	-0.1	13.3	34.9	0.5	1.0	3.3
CCc1ccc(-c2nc(CN3CCCC(C(=O)O)C3)c(C)o2)cc1 (centres undefined)	0.0	-2.1	-2.5	22.9	0.2	-8.0
COc1ccnc(Oc2ccccc2)c1C(=O)N/C=N/OCc1ccccc1F	0.1	0.4	12.6	5.7	0.0	-4.8
CN1CCN(NC(=O)CN2C(=O)/C(=C/c3ccccc3Cl)SC2=S)CC1	0.0	98.8*	-2.5	14.6	-0.3	41.0
C=CCn1c(CNC(=O)c2cccs2)nnc1SCC(=O)c1ccc(Br)cc1	0.0	86.2*	-2.0	23.2	0.1	nt
CCCCOC(=O)/C=C/c1ccc(OC(=O)OC)c(OC(=O)OC)c1	0.1	-2.7	1.2	13.5	0.4	-6.4
CCC(C)Nc1nc2c(c(=O)n(C)c(=O)n2C)n1Cc1ccc(F)cc1 (centres undefined)	0.1	89.7*	-0.4	7.8	-0.9	31.3
CN(C)/C=N/c1nc2nccc(-c3cccnc3)n2n1	0.3	-0.7	57.9*	8.9	0.0	18.5
O=C(O)CCC(=O)Nc1ccc2c(c1)Cc1cc(NC(=O)CCC(=O)O)ccc1-2	0.4	99.4*	1.3	-0.9	0.1	-14.9
COc1cccc(/C=N/NC(=O)Cn2nc(C)c([N+](=O)[O-])c2C)c1O	0.0	87.8*	0.7	3.8	1.7	258.9
Cc1cc(C)n2c(SCC(=O)Nc3ccc(F)cc3)nnc2n1	0.0	-2.2	-4.2	5.0	0.8	6.5
Oc1csc(Cc2nc(-c3ccc(-c4ccccc4)cc3)cs2)n1	0.1	-0.8	65.0*	-4.1	-0.2	-5.1
COc1cc(NC(=O)Cc2ccccc2)ccc1NC(=O)c1ccccc1	0.0	-0.3	2.3	5.9	-0.2	4.2
Brc1ccc(OCc2ccccc2)c(CNCc2ccncc2)c1	-2.6	0.5	14.1	5.4	0.0	261.9*
COc1cc(/C=N\NC(=O)c2ccc(Cn3nc([N+](=O)[O-])c(Cl)c3C)o2)ccc1O	-0.3	95.3*	16.9	11.2	-1.0	13.9
CCOc1ccc(NC(=O)CC2S/C(=N/N=C3CCCCCC3)NC2=O)cc1 (centres undefined)	-0.2	-3.1	3.0	9.2	-0.7	-18.6
Oc1ccc(Cl)cc1-c1cc(-c2ccccc2)n[nH]1	0.3	-3.2	66.3*	9.1	-0.1	342.6*
CCn1c(=O)cc(SCC(=O)NCc2cccnc2)c2ccccc21	-0.1	-3.5	11.8	27.9	-0.8	-2.6
O=c1[nH]c(/C=C/c2ccc(Br)cc2)nc2c1cnn2-c1ccccc1	-0.2	1.2	54.5*	1.5	0.9	-7.0
COc1cc(/C=N/NC(=O)CCc2ccccc2)ccc1O	0.0	99.0*	7.2	12.1	-0.4	9.2

Screening results from PubChem BioAssay.
